From publication PMC4336329 (PLoS ONE, 2015)
Out of some 310,000 compounds screened, about 14,000 (4.5%) showed an effect of 50% or more. Effects have a minus sign here. For the sample, strong results were picked, then their nearest neighbours and some compounds at random.

molecular target: human ether-à-go-go-related gene (hERG) potassium channel (human, UniProt Q12809); experiment: primary screen, population patch clamp on CHO cells stably expressing hERG; higher = less effect of the substance
Sequence (Q12809 whole entry, looked up): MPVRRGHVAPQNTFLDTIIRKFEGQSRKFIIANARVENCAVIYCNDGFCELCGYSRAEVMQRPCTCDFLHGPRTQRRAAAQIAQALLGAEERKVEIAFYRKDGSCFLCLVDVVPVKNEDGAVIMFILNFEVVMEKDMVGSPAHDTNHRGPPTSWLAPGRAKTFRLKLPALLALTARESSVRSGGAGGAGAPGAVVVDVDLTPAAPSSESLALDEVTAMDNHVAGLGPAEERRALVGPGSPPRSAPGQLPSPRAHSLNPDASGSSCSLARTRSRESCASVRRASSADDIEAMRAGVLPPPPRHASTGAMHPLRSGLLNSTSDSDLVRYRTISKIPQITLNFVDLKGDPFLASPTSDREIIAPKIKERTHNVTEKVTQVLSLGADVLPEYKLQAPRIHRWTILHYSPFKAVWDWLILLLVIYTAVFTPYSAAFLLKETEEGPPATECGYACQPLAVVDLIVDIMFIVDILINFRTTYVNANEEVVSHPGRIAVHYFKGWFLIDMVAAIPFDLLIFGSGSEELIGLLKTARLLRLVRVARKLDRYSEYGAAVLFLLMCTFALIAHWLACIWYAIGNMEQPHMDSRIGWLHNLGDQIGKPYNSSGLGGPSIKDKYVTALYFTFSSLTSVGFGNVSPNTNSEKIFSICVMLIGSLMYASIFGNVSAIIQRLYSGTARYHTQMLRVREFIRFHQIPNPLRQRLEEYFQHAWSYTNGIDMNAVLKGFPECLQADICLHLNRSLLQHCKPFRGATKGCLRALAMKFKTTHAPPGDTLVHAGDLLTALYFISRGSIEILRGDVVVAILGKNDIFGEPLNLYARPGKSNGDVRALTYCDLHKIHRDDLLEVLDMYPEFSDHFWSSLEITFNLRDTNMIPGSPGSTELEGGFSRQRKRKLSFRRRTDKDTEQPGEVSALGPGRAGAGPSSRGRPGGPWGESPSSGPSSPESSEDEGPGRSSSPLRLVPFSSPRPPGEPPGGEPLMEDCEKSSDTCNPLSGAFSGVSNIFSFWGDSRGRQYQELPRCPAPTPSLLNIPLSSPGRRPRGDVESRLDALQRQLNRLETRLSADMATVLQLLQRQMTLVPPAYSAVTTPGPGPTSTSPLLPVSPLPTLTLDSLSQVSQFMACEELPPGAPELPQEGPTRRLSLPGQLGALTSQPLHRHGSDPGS
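Further: peak tail current of the secondary pulse compared with the same well before compound.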

SMILES | hERG current change (%, negative = inhibition) at 10uM
O=C(O)c1cc(-c2ccccc2)nc(-c2ccccc2)c1 | 22.5%
CC(C)Cn1c(N)c(C(=O)COC(=O)c2cnc(Cl)c(Cl)c2)c(=O)n(C)c1=O | -71.1%
COc1ccc(C(=O)Nc2ccc3ccccc3n2)c(OC)c1OC | 17.8%
COc1ccccc1OCCOCCOc1c(C)cc(C)cc1Br | 8.26%
Cc1ccc(C(OCC(O)CN2CCCCC2CO)c2ccccc2)cc1 (stereo not shown) | -62.8%
CC(C)N1CC(C(=O)O)CC1=O (stereo not shown) | 19%
CC(C)(C)c1ccc(-n2nc(C(N)=O)c(O)cc2=O)cc1 | 12.9%
CCC(=O)N/N=C/c1ccc(OS(=O)(=O)c2ccccc2)cc1 | -17.5%
COCCNC(=O)CCn1nc(-c2ccc(C)cc2)ccc1=O | -34.4%
CCOC(=O)N1CCc2c(sc(NC(=O)c3ccc(S(=O)(=O)N4CCCC4)cc3)c2C#N)C1 | 19.3%
COc1ccc(N2C(=O)CC(NNC(=O)c3cc(C)oc3C)C2=O)cc1 (stereo not shown) | 23.6%
CCOC(=O)C(C(=O)OCC)C(=O)c1cc(OC)c(OC)c(OC)c1 | -16.4%
COc1ccccc1NC(=O)c1cc(OC)c(OC)cc1[N+](=O)[O-] | 4.44%
O=C(CCS(=O)(=O)c1ccc(F)cc1)N1CCN(c2ccccc2)CC1 | -23.2%
CCOc1ccccc1CN1CCC(O)CC1 | 12.1%
Cc1ccc(NC(=O)/C=N/OCC(=O)NCc2ccccc2Cl)cc1 | 2.92%
CC(CC1CC(C)(C)OC1=O)C(=O)Nc1ccc([N+](=O)[O-])cc1 (stereo not shown) | -51.4%
CCN(CC)CCOC(=O)c1cccc(Cl)c1.Cl | -32.4%
O=C(O)/C=C\C(=O)Nc1ccc(N2CCN(c3cccc(Cl)c3)CC2)cc1 | 10.2%
Cc1ccc(C(=O)Nc2cccc(C(F)(F)F)c2)cc1Nc1ncnc2nc[nH]c12 | -60.2%
CC1CCCCN1C(=S)Nc1ccc(OC(F)F)cc1 (stereo not shown) | -40.1%
NC(=O)c1nc(-c2ccco2)nc2c1[nH]c(=O)n2-c1ccc(Cl)c(Cl)c1 | -9.13%

SMILES | hERG current change (%, negative = inhibition) at 10uM
COC(=O)c1cccc(NC(=O)CC2C(=O)NCCN2C(=O)Nc2cc(C)cc(C)c2)c1 (stereo not shown) | 11%
CCC1CCCCN1C/C=C/c1ccccc1[N+](=O)[O-] (stereo not shown) | -60.2%
CCN(CC)S(=O)(=O)c1ccc(C(=O)NCc2nnc(SCC(=O)OC)n2C)cc1 | -1.87%
CCNC(=S)NC1CC2CCCC(C1)N2CCc1ccccc1 (stereo not shown) | -48.7%
CSc1nnc(NC(=O)c2cccc(S(=O)(=O)N3CCOCC3)c2)s1 | -5%
CCc1ccccc1NC(=O)CN(C)S(=O)(=O)c1ccc(-c2ccc(=O)[nH]n2)s1 | -74.8%
Cc1cc(NCCCN2CCOCC2)n2nc(C)c(-c3ccccc3)c2n1 | -14.6%
COCCCNC(=O)CCn1nc(-c2ccc(Cl)cc2)ccc1=O | -27.9%
COc1ccc(OCc2n(CC(=O)OC3CC(C)CCC3C(C)C)c3ccccc3[n+]2C)cc1.[Cl-] (stereo not shown) | -76.4%
c1ccc(COCCN2CCN(CCOCc3ccccc3)CC2)cc1 | -39.5%
O=C(O)C1C2C=CC(C2)C1C(=O)NCc1cccs1 (stereo not shown) | 9.44%
O=C(NC1CCN(C(=O)NCc2ccccc2)CC1)c1ccc(F)cc1 | -15.8%
OC1(CNCc2cn[nH]c2-c2cc3ccccc3o2)CCCCC1 | -28.7%
O=C(Cc1cccc2ccccc12)NCC1CCCO1 (stereo not shown) | -5.85%
N#C/C(=N\Nc1ccc([N+](=O)[O-])cc1)C(N)=S | 13.4%
COc1ccc(-c2c(-c3ccc(OCC(=O)NN)cc3O)n[nH]c2C(F)(F)F)cc1 | -5.25%
Cc1cccc(Nc2ccccc2C(=O)O)c1C | 2.88%
COc1ccc(C(=O)OCn2nnc3ccccc3c2=O)cc1OC | 8.71%
CC(C)CCNC(=O)c1csc2c1CCCCC2 | 2.04%
Cc1ccc(C(=O)N/C(=C/c2ccccc2)C(=O)NC(Cc2ccccc2)C(=O)O)cc1 (stereo not shown) | 8.07%
CC(NC(=O)Cn1nc(-c2ccccc2)ccc1=O)c1ccccc1 (stereo not shown) | -13.4%
